# MITF inh – blocks human microphthalmia-associated transcription factor; O75030; AlphaScreen MITF homodimerization, bead proximity signal; inhibition, % at 2.6 µM; 0.91% of 650,000 active; AID 1259374; in the data active means inhibition above about 50%;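 further: 0% = vehicle wells with protein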
# Target sequence (O75030 whole entry, looked up): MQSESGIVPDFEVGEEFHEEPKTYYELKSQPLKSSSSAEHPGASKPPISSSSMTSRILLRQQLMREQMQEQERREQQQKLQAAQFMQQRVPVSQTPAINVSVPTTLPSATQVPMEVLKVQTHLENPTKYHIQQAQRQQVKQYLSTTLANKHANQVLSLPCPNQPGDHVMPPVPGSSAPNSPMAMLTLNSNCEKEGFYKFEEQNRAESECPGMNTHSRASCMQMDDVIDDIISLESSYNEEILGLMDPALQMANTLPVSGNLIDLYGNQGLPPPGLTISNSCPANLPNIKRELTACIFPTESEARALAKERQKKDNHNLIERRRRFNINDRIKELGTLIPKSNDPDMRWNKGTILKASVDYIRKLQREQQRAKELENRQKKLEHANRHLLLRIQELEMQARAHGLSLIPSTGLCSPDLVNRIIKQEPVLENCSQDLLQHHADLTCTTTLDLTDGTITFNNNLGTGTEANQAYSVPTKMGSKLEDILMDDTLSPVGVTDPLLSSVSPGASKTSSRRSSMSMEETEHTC
# FBW7 act – activators of human E3 ligase FBW7; Q969H0; AID 1259310; 0.13% of 650,000 active; normalized activity (activation), % at 26.1 µM; AlphaScreen FBW7–phospho-cyclin E peptide binding, activator screen; in the data active means normalized activity above about 1.9%;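 further: purified mutant Fbw7 with reduced substrate affinity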
# GPR151 ag – activators of human GPR151; PathHunter beta-arrestin GPR151 cells, luminescence; Q8TDV0; activation, % at 11.2 µM; AID 1508602; 1% of 650,000 active; in the data active means activation above about 4.9%;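 further: 0% = median of compound wells and 100% = cells with positive control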
# TEAD-YAP inh – TEAD-YAP interaction inhibition; 1.4% of 640,000 active; HEK-TIYL cells, TEAD-Gal4/YAP UAS-luciferase luminescence; AID 1259422; inhibition, % at 9.12 µM; in the data active means inhibition above about 32%;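 further: 0% = median of test compound wells and 100% = reference inhibitor wells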
# * = called active by the depositor. An excerpt weighted towards active compounds, which were near 3.5% of everything screened.
SMILES,MITF inh,FBW7 act,GPR151 ag,TEAD-YAP inh
COc1cc(SC)ccc1C(=O)Nc1nc2c(s1)CCCC2,5,0,-7,98*
CC(C(=O)c1ccc(-c2ccccc2)cc1)[n+]1ccc2ccccc2c1 (stereo not given),7,0,0,56*
Cc1cc(C2=NNC(=Nc3ccccc3)SC2)c(C)n1CC1CCCO1 (stereo not given),7,0,0,54*
N#CC(C#N)=C(N)/C(C#N)=C/c1ccc(-c2cc(C(=O)O)cc(C(=O)O)c2)o1,63*,-1,-1,2
Cc1cccc(NC(=O)c2ccc(C(C)(C)C)cc2)n1,-2,0,-5,45*
COc1cccc(COC(=O)Nc2ccc(-c3cn[nH]c3)cc2OCCN(C)C)c1,15,1,0,-11
Clc1cccc(/C=N/Nc2ncnc3nc[nH]c23)c1,4,0,-5,58*
COCCNc1ncnc2c1c(-c1ccccc1)cn2-c1ccc(OC)cc1,11,0,3,7
CCN1CCc2c(sc(NC(=O)c3ccc(S(=O)(=O)N(CC)CC)cc3)c2-c2nc3ccccc3s2)C1,5,0,0,-1
Cc1[nH]c2ccccc2c1C(=O)C(=O)NCc1ccc(F)cc1,-1,0,-1,1
Cc1nn(C)c(C)c1NC(=O)c1cc(S(=O)(=O)N2CC(C)OC(C)C2)c(C)o1 (stereo not given),23,1,-1,2
CCc1ccc(Nc2nc(-c3sc(C)nc3C)cs2)cc1,12,0,-2,47*
CN(C)c1cccc(Nc2ccnc3c(-c4cccc(CO)c4)cnn23)c1,-19,0,1,63*
CCOc1ccccc1OCC(=O)N/N=C(/C)c1ccc(Cl)cc1,9,0,0,69*
O=C(Nc1nc2ccc3ccccc3c2s1)C1CC1,7,0,2,16
Cn1c(=O)c2[nH]c(Nc3cccc(C(F)(F)F)c3)nc2n(C)c1=O,16,0,1,45*
O=C(NCc1cccnc1)c1cnc(N2CCN(c3ccccn3)CC2)c2ccccc12,-8,0,0,39*
COc1ccc(OC)c(NC(=O)c2ccc3c(=O)n(Cc4ccco4)c(=S)[nH]c3c2)c1,0,1,0,-7
NC(=O)c1sc2nc3cc4c(cc3cc2c1N)OCCO4,6,0,-6,97*
C/C(N)=C(/C#N)C(=O)COC(=O)CSc1cc(C)c(Br)cc1C,10,0,2,5
Cc1cc(/C=C2\Sc3ccccc3N2C)cc(C)[n+]1N1CCN(C)CC1,22,0,0,73*
CCCCC(=O)Nc1ccccc1-c1nnn(CC(=O)Nc2ccc3c(c2)OCCO3)n1,13,2.3*,-1,12
CC(=O)/C=C(/C)Nc1cccc(O)c1,8,0,-1,15
CCOc1ccc(NC(=O)CSc2nc3c(c(=O)n2CC)SC(C)C3)cc1 (stereo not given),3,0,-1,2
CCCCCn1c(SCC(=O)OCC)nc2cc(C(=O)Nc3cccc(Cl)c3)ccc2c1=O,1,0,-1,-9
SMILES,MITF inh,FBW7 act,GPR151 ag,TEAD-YAP inh
Cc1ccc(/C=C/c2ccncc2)cc1,-5,0,-6,51*
COc1ccc(Br)cc1C(=O)N/C(=C\c1ccc([N+](=O)[O-])cc1)C(=O)NC1CCCCC1,-3,0,-2,-10
Cn1c(=O)n(CC(=O)NCc2ccccc2)c2cccnc21,11,0,-1,-11
COc1ccc(Nc2nc(-c3c(C)nc4ncccn34)cs2)cc1,11,0,0,58*
Cc1nnc(SCc2cnc(-c3ccc(C(C)C)cc3)s2)n1C,9,0,1,58*
CC(=O)O/N=C(\N)c1nonc1N1CCOCC1,20,1.9*,-2,-7
Cc1ccc2nc(SCC(=O)N3CC(=O)Nc4ccccc43)c(C#N)cc2c1,17,0,0,49*
Cc1cc2nc3cc(N)c(C)cc3cc2cc1N,8,0,1,73*
O=C(NCc1cccnc1)NC1CC(=O)N(c2ccccc2)C1 (stereo not given),-6,0,2,1
c1ccc(-c2nc(-c3ccncc3)cc(N3CCC4(CC3)OCCO4)n2)nc1,4,0,-1,7
O=C(NCc1cccnc1)/C(=C\c1ccc(Br)cc1)S(=O)(=O)c1ccccc1,-5,0,0,86*
O=C(NN1CCOCC1)c1ccc(Br)o1,-4,0,2,-2
CCCN(CCO)Cc1ccc(Cl)cc1Cl,-2,0,1,6
COC(=O)c1ccc([C@@H]2Nc3ccc(C(=O)O)cc3[C@@H]3C=CC[C@@H]32)cc1,73*,-1,0,12
Cc1c(Br)c([N+](=O)[O-])nn1CC(=O)Nc1sc2c(c1C#N)CCCCC2,-3,0,-1,-16
CC(=O)Nc1ccc(C2C3=C(COC3=O)Nc3cc4c(cc32)OCO4)cc1 (stereo not given),11,0,-1,-11
CCOc1ccc(NC(=O)COc2c(C)ccc(C)c2C)cc1,4,0,1,41*
O=C(Nc1nnc(-c2ccncc2)s1)c1cc2c(s1)CCCC2,11,0,0,-5
O=C(Nc1nc2c(s1)CN(Cc1ccccc1)CC2)c1ccc2ccccc2c1,5,0,4,33*
c1cncc(Nc2nc(Nc3ccc(N4CCOCC4)cc3)c3ncn(C4CCCCC4)c3n2)c1,9,0,0,37*
Nc1nc(Nc2ccc(-n3ccnc3)cc2)nc2c1ncn2-c1ccsc1,6,0,1,24
COc1ccc(NC(=S)Nc2cccc([N+](=O)[O-])c2)cc1,16,0,-1,-1
COc1ccc(NC(=O)c2ccc(NC(=O)CSc3nnc(N)s3)cc2)cc1,-7,8.2*,-1,-4
COc1cc(/C=C2\SC(N3CCCCC3)=NC2=O)ccc1O,1,0,1,50*
CCOC(=O)C1=C(C)NC(C)=C(C(=O)OCC)C1c1ccccc1F,17,2.1*,-1,5
O=C(CC1C(=O)NCCN1Cc1cccs1)NCC1(c2ccccc2)CCCC1 (stereo not given),1,0,1,3
Cc1ccc(C(=O)Oc2ccc(NC3=NS(=O)(=O)c4ccccc43)cc2CN2CCCCC2)cc1,1,0,1,-18
CN(C)C(=O)C1C2NC(=S)N(c3ccc(Cl)cc3)C1(C)Oc1c(Cl)cc(Cl)cc12 (stereo not given),28,0,0,-3
O=C(Nc1ccc(Sc2nc3ccccc3s2)c(Cl)c1)c1cc([N+](=O)[O-])ccc1Cl,11,0,0,32*
